{
  "source": "paper PMC4336329",
  "about": "(PLoS ONE, 2015)",
  "note": "Screen size: about 310,000 compounds; about 14,000 (4.5%) showed an effect of 50% or more. Effects have a minus sign here. What follows is part of a selection rich in strong results, with near analogues and random picks from the rest.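 Also: peak tail current of the secondary pulse compared with the same well before compound.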",
  "data": [
    {"target": "human ether-à-go-go-related gene (hERG) potassium channel (human, UniProt Q12809)", "sequence (Q12809 whole entry, looked up)": "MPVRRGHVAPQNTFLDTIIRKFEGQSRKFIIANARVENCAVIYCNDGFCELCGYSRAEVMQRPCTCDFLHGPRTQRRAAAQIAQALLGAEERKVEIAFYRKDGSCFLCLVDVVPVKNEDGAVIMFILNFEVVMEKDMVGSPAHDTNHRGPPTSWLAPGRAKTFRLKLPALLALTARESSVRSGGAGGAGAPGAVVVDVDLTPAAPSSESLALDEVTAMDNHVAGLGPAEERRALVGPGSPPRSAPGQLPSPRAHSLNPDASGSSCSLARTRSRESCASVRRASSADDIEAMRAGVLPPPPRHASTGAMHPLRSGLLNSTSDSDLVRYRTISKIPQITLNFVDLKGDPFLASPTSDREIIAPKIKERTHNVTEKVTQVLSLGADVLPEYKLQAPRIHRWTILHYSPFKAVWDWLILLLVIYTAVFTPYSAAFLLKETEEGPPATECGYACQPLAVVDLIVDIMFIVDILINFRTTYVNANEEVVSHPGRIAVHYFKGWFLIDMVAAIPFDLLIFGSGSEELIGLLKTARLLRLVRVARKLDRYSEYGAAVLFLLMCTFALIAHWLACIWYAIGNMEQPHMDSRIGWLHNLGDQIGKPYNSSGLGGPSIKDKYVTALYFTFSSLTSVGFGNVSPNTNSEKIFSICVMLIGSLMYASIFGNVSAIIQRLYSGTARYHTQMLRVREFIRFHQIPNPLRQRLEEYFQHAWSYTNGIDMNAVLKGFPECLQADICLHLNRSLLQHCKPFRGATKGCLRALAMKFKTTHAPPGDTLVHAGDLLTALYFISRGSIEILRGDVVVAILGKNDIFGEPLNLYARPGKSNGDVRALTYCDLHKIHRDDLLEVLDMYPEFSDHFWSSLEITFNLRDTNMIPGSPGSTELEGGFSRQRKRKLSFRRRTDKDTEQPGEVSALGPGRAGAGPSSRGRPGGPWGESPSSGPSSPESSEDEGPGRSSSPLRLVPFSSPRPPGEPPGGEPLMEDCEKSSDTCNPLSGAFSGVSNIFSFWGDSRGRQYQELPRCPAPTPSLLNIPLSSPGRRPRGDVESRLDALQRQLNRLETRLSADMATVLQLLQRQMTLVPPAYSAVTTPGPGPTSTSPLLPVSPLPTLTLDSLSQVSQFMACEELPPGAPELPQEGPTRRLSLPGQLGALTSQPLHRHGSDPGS", "experiment": "primary screen, population patch clamp on CHO cells stably expressing hERG; higher = less effect of the substance", "units": {"hERG current change (%, negative = inhibition) at 10uM": "%"}, "values": [
      {"smiles": "CCOC(=O)C1C(=O)CC(C)(O)C(C(=O)OCC)C1c1ccc([N+](=O)[O-])cc1", "note": "(stereo not drawn)", "hERG current change (%, negative = inhibition) at 10uM": -8.06},
      {"smiles": "CCOc1ccc(NC(=O)CSc2ccc3nnc(-c4cccnc4)n3n2)cc1", "hERG current change (%, negative = inhibition) at 10uM": -54.7},
      {"smiles": "CCCN(CCC)CCCNc1ccc2nnc(-c3ccc(F)cc3)n2n1", "hERG current change (%, negative = inhibition) at 10uM": -55.9},
      {"smiles": "O=C(COC(=O)C(Cc1ccccc1)NC(=O)c1ccccc1)c1ccccc1", "note": "(stereo not drawn)", "hERG current change (%, negative = inhibition) at 10uM": -1.84},
      {"smiles": "CCOCCOc1nc(C)cc(C)c1S(=O)(=O)c1ccccc1C", "hERG current change (%, negative = inhibition) at 10uM": -4.15},
      {"smiles": "COc1ccc(C(CC(=O)Nc2cc([N+](=O)[O-])ccc2OC)c2ccccc2)cc1", "note": "(stereo not drawn)", "hERG current change (%, negative = inhibition) at 10uM": 8.82},
      {"smiles": "COc1cnn(-c2ccc(Br)cc2)c(=O)c1SCc1ccccc1", "hERG current change (%, negative = inhibition) at 10uM": -65.6},
      {"smiles": "CNc1c([N+](=O)[O-])cnn1-c1cccc(Cl)n1", "hERG current change (%, negative = inhibition) at 10uM": 14.4},
      {"smiles": "COc1ccc(C(=O)C2CCCN(Cc3nc4ccccc4nc3C)C2)cc1OC", "note": "(stereo not drawn)", "hERG current change (%, negative = inhibition) at 10uM": -84.9},
      {"smiles": "O=C(CCNC(=O)c1ccc(Cl)cc1)Nc1cccc(S(=O)(=O)N2CCCCCC2)c1", "hERG current change (%, negative = inhibition) at 10uM": -57.3},
      {"smiles": "O=[N+]([O-])c1ccc(C2=NN(CCO)C(=Nc3ccc(OC(F)(F)F)cc3)SC2)cc1", "hERG current change (%, negative = inhibition) at 10uM": -13.5},
      {"smiles": "O=C(NNC1=C(C(=O)C(F)(F)F)CCC1)c1cccc(Cl)c1", "hERG current change (%, negative = inhibition) at 10uM": 7.77},
      {"smiles": "COc1ccc(S(=O)(=O)N2CCOC23CCN(S(=O)(=O)c2cc(C)ccc2OC)CC3)cc1", "hERG current change (%, negative = inhibition) at 10uM": 26.8},
      {"smiles": "CC(C(=O)N1CCN(Cc2ccccc2)CC1)c1ccc([N+](=O)[O-])cc1", "note": "(stereo not drawn)", "hERG current change (%, negative = inhibition) at 10uM": -43.7},
      {"smiles": "Cc1ccc(C)c(C(=O)NC(C)c2ccc(-n3ccnc3)cc2)c1", "note": "(stereo not drawn)", "hERG current change (%, negative = inhibition) at 10uM": -62.4},
      {"smiles": "COC(=O)CSc1nnc(-c2ccccn2)n1Cc1ccco1", "hERG current change (%, negative = inhibition) at 10uM": -13.8},
      {"smiles": "O=C(CSc1ccccc1)NCC1(N2CCOCC2)CCCCC1", "hERG current change (%, negative = inhibition) at 10uM": -19},
      {"smiles": "O=C(c1cccs1)N1CCC(N2CCN(c3ccccc3)CC2)CC1", "hERG current change (%, negative = inhibition) at 10uM": -51.2},
      {"smiles": "Cn1cnnc1SCC(=O)NN(c1ccccc1)c1ccccc1", "hERG current change (%, negative = inhibition) at 10uM": 28.6},
      {"smiles": "O=C(NCCc1c[nH]c2ccccc12)C1CCN(Cc2ccc(Br)cc2)CC1", "hERG current change (%, negative = inhibition) at 10uM": -54},
      {"smiles": "Cc1ccccc1Nc1cc(C(=O)NCc2ccco2)c2ccccc2n1", "hERG current change (%, negative = inhibition) at 10uM": 20.3},
      {"smiles": "Cc1ccc(NC(=S)N=Nc2c(O)[nH]c3ccccc23)cc1", "hERG current change (%, negative = inhibition) at 10uM": 9.41},
      {"smiles": "CCCCC1CC(/C(C)=N/NC(N)=O)OC1=O", "note": "(stereo not drawn)", "hERG current change (%, negative = inhibition) at 10uM": -6.35},
      {"smiles": "CCCC(=O)Nc1ccc(C(=O)NCc2ccccn2)cc1", "hERG current change (%, negative = inhibition) at 10uM": 14.2},
      {"smiles": "COC(=O)c1cccc(NC(=S)Nc2ccccc2Cl)c1", "hERG current change (%, negative = inhibition) at 10uM": -3.48},
      {"smiles": "CCC(C)N1CC23C=CC(O2)C(C(=O)OCc2ccccc2)C3C1=O", "note": "(stereo not drawn)", "hERG current change (%, negative = inhibition) at 10uM": 5.54},
      {"smiles": "CCN(CC(=O)Nc1ccc(OC)cc1)CC(=O)Nc1cccc(C#N)c1", "hERG current change (%, negative = inhibition) at 10uM": 0.389},
      {"smiles": "Clc1cccc(C2Nc3cccc4cccc(c34)N2)c1Cl", "hERG current change (%, negative = inhibition) at 10uM": 16.2},
      {"smiles": "COc1ccccc1C(=O)N/C(=C/c1ccc(Br)cc1)C(=O)NCC(=O)O", "hERG current change (%, negative = inhibition) at 10uM": -8.44},
      {"smiles": "Cc1cc(-c2nnco2)c(C)n1-c1ccccc1", "hERG current change (%, negative = inhibition) at 10uM": -1.71},
      {"smiles": "CCOC(=O)C1=CC[C@H]2c3c(c4ccccc4n3C)C[C@H]1N2C", "hERG current change (%, negative = inhibition) at 10uM": 3.88},
      {"smiles": "C/C(=N\\NC(=O)c1ccc2c(c1)OCO2)c1ccc(O)cc1", "hERG current change (%, negative = inhibition) at 10uM": 13.1},
      {"smiles": "COc1ccc(N2CCN(C(=O)C3CCCN3S(=O)(=O)c3cccc4nsnc34)CC2)cc1", "note": "(stereo not drawn)", "hERG current change (%, negative = inhibition) at 10uM": -30.6},
      {"smiles": "Cc1cc(C)cc(NC(=S)N(CCN(C)C)Cc2cccs2)c1", "hERG current change (%, negative = inhibition) at 10uM": -25.1},
      {"smiles": "C=CCn1c(SCC(=O)NCc2ccc3c(c2)OCO3)nnc1-c1cccnc1", "hERG current change (%, negative = inhibition) at 10uM": -0.64},
      {"smiles": "CC1CC(C)CN(S(=O)(=O)N2CCCC(C(=O)NC(C)c3ccccc3)C2)C1", "note": "(stereo not drawn)", "hERG current change (%, negative = inhibition) at 10uM": 3.1},
      {"smiles": "CCN(CC)CCCNC(=O)c1cc2c(=O)n(CC)c3ccccc3c2s1", "hERG current change (%, negative = inhibition) at 10uM": -14.9},
      {"smiles": "CCn1c(CNc2ccc(F)cc2)nnc1SCC(=O)OC1CCCCC1", "hERG current change (%, negative = inhibition) at 10uM": -51.7},
      {"smiles": "CN(c1ccc(C(=O)N2CCN(Cc3ccccc3)CC2)cc1)S(=O)(=O)c1ccc(Cl)cc1", "hERG current change (%, negative = inhibition) at 10uM": -24.9},
      {"smiles": "CCCCC(=Nc1ccc(N)cc1)C1=C(O)C(C(=O)OC)C(C)(C)CC1=O", "note": "(stereo not drawn)", "hERG current change (%, negative = inhibition) at 10uM": -1.62},
      {"smiles": "CC(=O)N1CCN(c2ccc(NC(=O)c3ccc(C(C)(C)C)cc3)cc2)CC1", "hERG current change (%, negative = inhibition) at 10uM": 0.16},
      {"smiles": "N#Cc1nc(-c2ccco2)oc1N1CCOCC1", "hERG current change (%, negative = inhibition) at 10uM": 4.48},
      {"smiles": "C/C=C(/C)C(=O)OC1c2c(ccc3ccc(=O)oc23)OC(C)(C)C1OC(C)=O", "note": "(stereo not drawn)", "hERG current change (%, negative = inhibition) at 10uM": -71.8},
      {"smiles": "CCCCN(Cc1cccs1)S(=O)(=O)c1ccc(-c2ccc(=O)[nH]n2)s1", "hERG current change (%, negative = inhibition) at 10uM": -3.4},
      {"smiles": "C/C=C/c1ccc(OCCCNC)c(OC)c1.O=C(O)C(=O)O", "hERG current change (%, negative = inhibition) at 10uM": -44.6},
      {"smiles": "O=C(NC(=S)Nc1ccc(CN2CCCCC2)cc1)c1cccc(OCc2ccccc2)c1", "hERG current change (%, negative = inhibition) at 10uM": -5.83},
      {"smiles": "COc1ccc(C[C@H]2CN3C(=NC[C@@H]3Cc3ccc(O)cc3)N2C[C@H](C)NC(=O)c2ccc(C)c(Br)c2)cc1", "hERG current change (%, negative = inhibition) at 10uM": -77.9},
      {"smiles": "CCOC(=O)CN(C(=O)c1ccccc1[N+](=O)[O-])C(C)(C)C", "hERG current change (%, negative = inhibition) at 10uM": 9.73},
      {"smiles": "COc1cccc(OCC(=O)Nc2c3c(nn2-c2ccccc2)CS(=O)(=O)C3)c1", "hERG current change (%, negative = inhibition) at 10uM": -48.5},
      {"smiles": "C/C(=N/NS(=O)(=O)c1cccc([N+](=O)[O-])c1)c1c[nH]c2ccccc12", "hERG current change (%, negative = inhibition) at 10uM": 13},
      {"smiles": "O=C(C1CCCCC1)N(Cc1ccccc1)c1ccccn1", "hERG current change (%, negative = inhibition) at 10uM": 1.25},
      {"smiles": "Cl.Cn1c(C(=O)N2CCN(Cc3ccc4c(c3)OCO4)CC2)cc2sccc21", "hERG current change (%, negative = inhibition) at 10uM": -8.46},
      {"smiles": "Br.CC(C)(C)c1ccc(CN2C3=NCCCN3c3ccccc32)cc1", "hERG current change (%, negative = inhibition) at 10uM": -77.6},
      {"smiles": "CCOc1ccc(-n2ccc(=O)c(C(=O)Nc3ccc(S(=O)(=O)Nc4ncccn4)cc3)n2)cc1", "hERG current change (%, negative = inhibition) at 10uM": 7.22}
    ]}
  ]
}
